Assay results from the supplement of paper PMC12669032.

How the values were obtained:
Experiment in all cases: growth AUC relative to DMSO control (median of replicates) (fraction); higher = more growth (less inhibition), active = hit call of the paper
Conditions in all cases: 20 µM; 24 h;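 active = AUC reduced over 20% with Padj below 0.05 in at least 2 of 3 replicates; inactive = otherwise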
Coprococcus comes = test system: Coprococcus comes
Outline: (§1)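 OD600 was recorded every hour for 24 h in anaerobic monocultures of gut bacteria kept at 37 °C in mGAM, seeded at OD600 0.05 and given 20 µM compound in 1% DMSO. The area under each growth curve was scaled to the plate median of solvent-only wells, or to row and column medians for the industrial chemical plate. Before this step, the minimum OD was set to 0. Reported values are medians of three biological replicates run on separate days.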

Escherichia coli ED1a = test system: Escherichia coli ED1a
Outline: as §1

Escherichia coli IAI1 = test system: Escherichia coli IAI1
Outline: as §1

Eubacterium rectale = test system: Eubacterium rectale
Outline: as §1

[1] = test system: Fusobacterium nucleatum subsp. animalis
Outline: as §1

Lactobacillus gasseri = test system: Lactobacillus gasseri
Outline: as §1

Lactobacillus paracasei = test system: Lactobacillus paracasei
Outline: as §1

Odoribacter splanchnicus = test system: Odoribacter splanchnicus
Outline: as §1

[2] = test system: Parabacteroides distasonis
Outline: as §1

Parabacteroides merdae = test system: Parabacteroides merdae
Outline: as §1

Roseburia intestinalis = test system: Roseburia intestinalis
Outline: as §1

Streptococcus salivarius = test system: Streptococcus salivarius
Outline: as §1

Measured: growth AUC

CO/N=C(/C1=NOCCO1)c1ccccc1Oc1ncnc(Oc2ccccc2Cl)c1F
inactive: Coprococcus comes 0.962 | Escherichia coli ED1a 0.967 | Escherichia coli IAI1 1.03 | Eubacterium rectale 0.963 | [1] 0.978 | Lactobacillus gasseri 0.992 | Lactobacillus paracasei 1 | Odoribacter splanchnicus 0.974 | Parabacteroides merdae 0.892 | Roseburia intestinalis 0.997 | Streptococcus salivarius 1.04
active: [2] 0.678

CCOC1Oc2ccc(OS(C)(=O)=O)cc2C1(C)C (stereo not given)
inactive: Coprococcus comes 0.943 | Escherichia coli ED1a 0.949 | Escherichia coli IAI1 0.964 | Eubacterium rectale 1.16 | [1] 0.903 | Lactobacillus gasseri 0.891 | Lactobacillus paracasei 0.98 | Odoribacter splanchnicus 1.15 | [2] 0.879 | Parabacteroides merdae 0.927 | Roseburia intestinalis 0.924 | Streptococcus salivarius 0.964

CC(C)C1(C)N=C(c2nc3ccccc3cc2C(=O)O)NC1=O (stereo not given)
inactive: Coprococcus comes 1.01 | Escherichia coli ED1a 0.985 | Escherichia coli IAI1 0.983 | Eubacterium rectale 0.965 | [1] 1.02 | Lactobacillus gasseri 1.03 | Lactobacillus paracasei 0.891 | Odoribacter splanchnicus 0.908 | [2] 0.986 | Parabacteroides merdae 0.997 | Roseburia intestinalis 1.03 | Streptococcus salivarius 0.935

COc1nc(NC(C)C)nc(NC(C)C)n1
inactive: Coprococcus comes 1.01 | Escherichia coli ED1a 1.01 | Escherichia coli IAI1 1.02 | Eubacterium rectale 0.97 | [1] 0.885 | Lactobacillus gasseri 0.984 | Lactobacillus paracasei 1.01 | Odoribacter splanchnicus 1.03 | [2] 1.03 | Parabacteroides merdae 1.02 | Roseburia intestinalis 0.963 | Streptococcus salivarius 1.05

COc1ccc(-c2ccccc2)cc1NNC(=O)OC(C)C
inactive: Coprococcus comes 0.957 | Escherichia coli ED1a 1.03 | Escherichia coli IAI1 1.01 | Eubacterium rectale 1 | [1] 0.965 | Lactobacillus gasseri 0.967 | Lactobacillus paracasei 0.971 | Odoribacter splanchnicus 0.948 | [2] 0.892 | Parabacteroides merdae 0.937 | Roseburia intestinalis 1.03 | Streptococcus salivarius 1.02

CCOP(=S)(Oc1cnc(C(C)(C)C)nc1)OC(C)C (stereo not given)
inactive: Coprococcus comes 0.998 | Escherichia coli ED1a 1.01 | Escherichia coli IAI1 0.985 | Eubacterium rectale 0.811 | [1] 1.02 | Lactobacillus gasseri 1.11 | Lactobacillus paracasei 0.988 | Odoribacter splanchnicus 1.07 | [2] 1.03 | Parabacteroides merdae 0.995 | Roseburia intestinalis 1.01 | Streptococcus salivarius 0.994

CC(C)=NOCCOC(=O)[C@@H](C)Oc1ccc(Oc2cnc3cc(Cl)ccc3n2)cc1
inactive: Coprococcus comes 0.94 | Escherichia coli ED1a 1.01 | Escherichia coli IAI1 1.01 | Eubacterium rectale 0.957 | [1] 0.864 | Lactobacillus gasseri 1.04 | Lactobacillus paracasei 0.974 | Odoribacter splanchnicus 0.931 | [2] 0.983 | Parabacteroides merdae 0.955 | Roseburia intestinalis 1.05 | Streptococcus salivarius 0.966

O=C(O)COc1cc(Cl)c(Cl)cc1Cl
inactive: Coprococcus comes 0.994 | Escherichia coli ED1a 0.965 | Escherichia coli IAI1 1.04 | Eubacterium rectale 0.93 | [1] 0.989 | Lactobacillus gasseri 1.19 | Lactobacillus paracasei 0.995 | Odoribacter splanchnicus 0.98 | [2] 1 | Parabacteroides merdae 0.98 | Roseburia intestinalis 0.966 | Streptococcus salivarius 1.02

CCOP(=S)(OCC)OP(=S)(OCC)OCC
inactive: Coprococcus comes 0.985 | Escherichia coli ED1a 0.968 | Escherichia coli IAI1 0.979 | Eubacterium rectale 0.928 | [1] 1.04 | Lactobacillus gasseri 1.23 | Lactobacillus paracasei 1.04 | Odoribacter splanchnicus 0.98 | [2] 1.02 | Parabacteroides merdae 0.984 | Roseburia intestinalis 0.984 | Streptococcus salivarius 0.976

CC(=O)CC(c1ccco1)c1c(O)c2ccccc2oc1=O (stereo not given)
inactive: Coprococcus comes 1.01 | Escherichia coli ED1a 0.994 | Escherichia coli IAI1 0.987 | Eubacterium rectale 0.985 | [1] 0.986 | Lactobacillus gasseri 1.03 | Lactobacillus paracasei 1.05 | Odoribacter splanchnicus 0.978 | [2] 0.958 | Parabacteroides merdae 1.01 | Roseburia intestinalis 0.975 | Streptococcus salivarius 0.989

CN=C=S
inactive: Coprococcus comes 1 | Escherichia coli ED1a 1 | Escherichia coli IAI1 1.01 | Eubacterium rectale 0.972 | [1] 0.977 | Lactobacillus gasseri 0.962 | Lactobacillus paracasei 1.04 | Odoribacter splanchnicus 1.06 | [2] 1.08 | Parabacteroides merdae 1 | Roseburia intestinalis 0.997 | Streptococcus salivarius 0.994

COC(=O)C(C)Oc1ccc(Oc2ccc(Cl)cc2Cl)cc1 (stereo not given)
inactive: Coprococcus comes 0.97 | Escherichia coli ED1a 0.99 | Escherichia coli IAI1 0.993 | Eubacterium rectale 1.12 | [1] 0.953 | Lactobacillus gasseri 1.06 | Lactobacillus paracasei 0.999 | Odoribacter splanchnicus 1 | [2] 0.973 | Parabacteroides merdae 0.96 | Roseburia intestinalis 0.984 | Streptococcus salivarius 0.984

C[n+]1ccc(-c2cc[n+](C)cc2)cc1.O.[Cl-].[Cl-]
inactive: Coprococcus comes 0.98 | Escherichia coli ED1a 1.03 | Escherichia coli IAI1 0.991 | Eubacterium rectale 0.963 | [1] 0.937 | Lactobacillus gasseri 1.05 | Lactobacillus paracasei 1.01 | Odoribacter splanchnicus 0.873 | [2] 0.997 | Parabacteroides merdae 0.954 | Roseburia intestinalis 1 | Streptococcus salivarius 0.982

CC(C)OP(=O)(OC(C)C)SCc1ccccc1
inactive: Coprococcus comes 1.03 | Escherichia coli ED1a 1.01 | Escherichia coli IAI1 0.984 | Eubacterium rectale 1.09 | [1] 1.01 | Lactobacillus gasseri 0.959 | Lactobacillus paracasei 1.01 | Odoribacter splanchnicus 1.05 | [2] 0.866 | Parabacteroides merdae 0.988 | Roseburia intestinalis 0.951 | Streptococcus salivarius 1

Cc1ccc(NC(=O)c2snnc2C)cc1Cl
inactive: Coprococcus comes 0.965 | Escherichia coli ED1a 0.968 | Escherichia coli IAI1 0.937 | Eubacterium rectale 1 | [1] 0.938 | Lactobacillus gasseri 1.08 | Lactobacillus paracasei 0.866 | Odoribacter splanchnicus 0.975 | [2] 0.986 | Parabacteroides merdae 0.973 | Roseburia intestinalis 0.925 | Streptococcus salivarius 0.962

Cc1cc(Cl)ccc1N=CN(C)C
inactive: Coprococcus comes 1.01 | Escherichia coli ED1a 0.998 | Escherichia coli IAI1 0.963 | Eubacterium rectale 1.16 | [1] 0.978 | Lactobacillus gasseri 1.04 | Lactobacillus paracasei 0.997 | Odoribacter splanchnicus 1.01 | [2] 1.03 | Parabacteroides merdae 0.988 | Roseburia intestinalis 1.02 | Streptococcus salivarius 0.998

Cc1cccc(C)c1N
inactive: Coprococcus comes 1.02 | Escherichia coli ED1a 0.978 | Escherichia coli IAI1 0.985 | Eubacterium rectale 0.997 | [1] 0.927 | Lactobacillus gasseri 1.02 | Lactobacillus paracasei 0.936 | Odoribacter splanchnicus 1.03 | [2] 1.01 | Parabacteroides merdae 0.999 | Roseburia intestinalis 0.977 | Streptococcus salivarius 1.04

Nc1ncn[nH]1
inactive: Coprococcus comes 0.974 | Escherichia coli ED1a 1.02 | Escherichia coli IAI1 1.01 | Eubacterium rectale 0.987 | [1] 1.1 | Lactobacillus gasseri 0.942 | Lactobacillus paracasei 0.995 | Odoribacter splanchnicus 1.03 | [2] 1.02 | Parabacteroides merdae 0.981 | Roseburia intestinalis 0.985 | Streptococcus salivarius 0.997

CC1(C)C(C=C(Cl)Cl)C1C(=O)OC(C#N)c1ccc(F)c(Oc2ccccc2)c1 (mixture of isomers)
inactive: Coprococcus comes 0.981 | Escherichia coli ED1a 0.956 | Escherichia coli IAI1 0.991 | Eubacterium rectale 1.06 | [1] 0.95 | Lactobacillus gasseri 0.782 | Lactobacillus paracasei 0.98 | Odoribacter splanchnicus 0.95 | [2] 0.96 | Parabacteroides merdae 0.937 | Roseburia intestinalis 0.916 | Streptococcus salivarius 0.974

CCCN(CC)CC1COC2(CCC(C(C)(C)C)CC2)O1 (stereo not given)
inactive: Coprococcus comes 0.993 | Escherichia coli ED1a 1 | Escherichia coli IAI1 0.959 | Eubacterium rectale 0.987 | [1] 0.899 | Lactobacillus gasseri 1.04 | Lactobacillus paracasei 0.947 | Odoribacter splanchnicus 0.978 | [2] 0.966 | Parabacteroides merdae 0.965 | Roseburia intestinalis 1.03 | Streptococcus salivarius 0.96

OC(c1ccc(Cl)cc1)(c1ccc(Cl)cc1)C(Cl)(Cl)Cl
inactive: Coprococcus comes 1.01 | Escherichia coli ED1a 0.998 | Escherichia coli IAI1 1.03 | Eubacterium rectale 0.805 | [1] 0.977 | Lactobacillus paracasei 1.01 | Roseburia intestinalis 0.891 | Streptococcus salivarius 0.874
active: Lactobacillus gasseri 0.162 | Odoribacter splanchnicus 0.687 | [2] 0.0387 | Parabacteroides merdae 0.777

CNc1nc(C)c(C)c(OC(=O)N(C)C)n1
inactive: Coprococcus comes 0.998 | Escherichia coli ED1a 1.01 | Escherichia coli IAI1 0.957 | Eubacterium rectale 1.05 | [1] 1.09 | Lactobacillus gasseri 1.03 | Lactobacillus paracasei 0.971 | Odoribacter splanchnicus 0.985 | [2] 1.01 | Parabacteroides merdae 0.998 | Roseburia intestinalis 0.951 | Streptococcus salivarius 1.03

CCCCOC(=O)c1ccccc1C(=O)OCCCC
inactive: Coprococcus comes 1 | Escherichia coli ED1a 1 | Escherichia coli IAI1 0.962 | Eubacterium rectale 1.07 | [1] 1.06 | Lactobacillus gasseri 0.911 | Lactobacillus paracasei 0.986 | Odoribacter splanchnicus 1.07 | Parabacteroides merdae 0.964 | Roseburia intestinalis 0.953 | Streptococcus salivarius 1.02
active: [2] 0.759

Cc1cc(C)nc(Nc2ccccc2)n1
inactive: Coprococcus comes 0.986 | Escherichia coli ED1a 1.01 | Escherichia coli IAI1 0.974 | Eubacterium rectale 0.983 | [1] 1.01 | Lactobacillus gasseri 1.09 | Lactobacillus paracasei 0.988 | Odoribacter splanchnicus 0.965 | [2] 1 | Parabacteroides merdae 0.971 | Roseburia intestinalis 0.999 | Streptococcus salivarius 0.995

Oc1c(Cl)c(Cl)cc(Cl)c1Cl
inactive: Coprococcus comes 0.971 | Escherichia coli ED1a 0.917 | Eubacterium rectale 0.947 | [1] 0.923 | Lactobacillus gasseri 0.936 | Lactobacillus paracasei 1.02 | Parabacteroides merdae 0.786 | Roseburia intestinalis 0.978 | Streptococcus salivarius 0.869
active: Escherichia coli IAI1 0.746 | Odoribacter splanchnicus 0.666 | [2] 0.637
